High-throughput results from PubChem BioAssay.
DRD3 agonist – activates the human D3 dopamine receptor; D3R DiscoveRx beta-arrestin cells, luminescence, 90 min; max activation, %; hit rate 0.58% among 410,000; P35462; in the data active = max activation above about 30%
Target sequence (P35462 whole entry, looked up): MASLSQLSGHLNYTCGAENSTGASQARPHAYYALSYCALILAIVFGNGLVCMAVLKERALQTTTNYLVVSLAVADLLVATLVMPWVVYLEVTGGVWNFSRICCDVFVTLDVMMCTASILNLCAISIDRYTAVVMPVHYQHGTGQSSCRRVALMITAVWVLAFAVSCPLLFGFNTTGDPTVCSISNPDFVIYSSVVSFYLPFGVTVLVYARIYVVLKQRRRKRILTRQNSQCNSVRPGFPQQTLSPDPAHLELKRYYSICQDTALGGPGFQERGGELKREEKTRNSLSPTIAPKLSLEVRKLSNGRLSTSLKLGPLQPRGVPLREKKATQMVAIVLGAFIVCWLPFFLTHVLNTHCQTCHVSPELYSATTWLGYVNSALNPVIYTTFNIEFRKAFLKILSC
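Agonist mode: compounds and dopamine controls were applied to plated cells for 90 min at 37 degrees C after an overnight attachment at 1500 cells/well. Luminescent read-out followed 30 - 60 minutes at room temperature with DiscoveRx detection reagent.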
DRD3 antagonist – D3 dopamine receptor (human) antagonism; hit rate 2.5% among 360,000; AID 652054; D3R cells, DiscoveRx beta-arrestin luminescence, antagonist mode; active compounds read low; P35462; max response, negative = inhibition, %; in the data active = max response below about -50%; inconclusive = no clear call, values can overlap the other calls
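Cells expressing the human receptor were seeded at 1500 cells/well, incubated overnight at 37 degrees C in 5% CO2, then exposed to library compounds with dopamine controls for 90 minutes at 37 degrees C before luminescent detection.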
ClpP mod – qHTS Assay for Activators of ClpP; purified B. subtilis ClpP, FRET peptide cleavage, 20 min; Potency, µM (series often up to 57.5 µM); hit rate 1.9% among 340,000; active = well fitted falling curve with a large enough effect; inconclusive = small, poorly fitted or top-dose-only effect; inactive = no such curve, though single readings can be large or run the other way; note: the source files actives as falling curves though it sought activators and does not explain the sign; nearly all actives have a fitted effect of over 65% in size
Target sequence (P80244 whole entry, looked up): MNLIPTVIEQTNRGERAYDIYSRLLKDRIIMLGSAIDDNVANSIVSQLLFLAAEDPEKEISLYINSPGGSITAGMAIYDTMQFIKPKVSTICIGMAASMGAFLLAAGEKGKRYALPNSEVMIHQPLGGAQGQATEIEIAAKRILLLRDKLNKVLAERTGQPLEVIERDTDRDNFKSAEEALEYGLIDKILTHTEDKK
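Buffer: 100 mM Tris/HCl pH8, 100 mM KCl, 0.05% low protease BSA, 2.5% glycerol, 0.01% Tween-20. ClpP 10 microg/mL final; 20 min RT; delta FRET normalized to ADEP and DMSO controls.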
TDP1 cell noCPT – qHTS for Inhibitors of human tyrosyl-DNA phosphodiesterase 1 (TDP1): qHTS in cells in absence of CPT | AID 686978, 2013 | DT40 Tdp1-/- hTDP1 cells, no CPT, ATP luminescence, 48 h | Potency, µM (series often up to 46.2 µM), actives largely listed as inhibitors | hit rate 15% among 420,000; note: nearly all actives have a fitted effect of over 55% in size
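Growth kinetics read by CellTiter-Glo luminescence after ≥48 hr at 37 °C. Cells: DT40 Tdp1-/- stably carrying human TDP1, 400 per well, compound exposure in the absence of CPT (DMSO vehicle).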
IL1B secr inh – blocks inflammasome-driven IL-1 beta release. activity change, % at 57.5 µM. THP-1 LPS/ATP IL-1B secretion, AlphaLISA, 16 h; active compounds read low. hit rate 4.7% among 360,000; in the data active = activity change below about -50%; inconclusive = mostly about -30% to -49%
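Secreted IL-1B measured by AlphaLISA bead assay after 16 h compound exposure of THP-1 cells; compounds (final up to 57.5 uM) added 1 h before LPS (250 ng/mL) and ATP (1.25 mM) stimulation; lower signal means less secretion.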
DT40 TDP1 CPT – DT40-hTDP1 cell growth loss with CPT. chicken DT40 Tdp1-/-;hTDP1 cells + 20 nM CPT, ATP luminescence, 48 h. Potency, µM (highest dose often 46.2 µM), usual class: inhibitors. hit rate 12% among 420,000. AID 686979; note: nearly all actives have a fitted effect of over 55% in size
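Chicken DT40 Tdp1-/- cells stably complemented with human TDP1 were seeded at 400 cells/well in medium containing 20 nM camptothecin, exposed to pin-transferred compounds, and grown at 37 °C for at least 48 hr. Viability was read as ATP luminescence.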
Each line names hits and unclear results; the compound was inactive in the other large screens. An excerpt weighted towards active compounds, which were near 21% of everything screened. Unless noted, calls come from the whole dose curve; as a rule, active = well fitted inhibition curve with a large enough effect; inconclusive = small, poorly fitted or top-dose-only effect; inactive = flat fitted curve, though single readings scatter.

CC(=O)N1CCN(c2ccc(Oc3ccc([N+](=O)[O-])c(C(F)(F)F)c3)cc2)CC1	TDP1 cell noCPT 2.9µM, IL1B secr inh -83, DT40 TDP1 CPT 12µM (no result: ClpP mod)
O=C(O)c1ccc2nc(-c3ccco3)c(-c3ccco3)nc2c1	none (no result: ClpP mod)
O=C(Cn1nnc(-c2ccccc2)n1)Nc1ccccc1N1CCOCC1	TDP1 cell noCPT 13µM, IL1B secr inh inconclusive, DT40 TDP1 CPT inconclusive
CC1CCN(C(=O)COC(=O)CCC(=O)c2ccc(Cl)cc2)CC1	none
CC(C)Cn1c(O)c(/C=C2\C=NN=C2c2ccccc2)sc1=S	TDP1 cell noCPT inconclusive, IL1B secr inh -89, DT40 TDP1 CPT inconclusive
O=C1C=C(c2ccc(F)c(Cl)c2)C[C@@H](c2ccc(F)cc2)C1	TDP1 cell noCPT inconclusive, DT40 TDP1 CPT inconclusive
O=C(NCc1ccc(F)cc1)C(c1ccco1)N(C(=O)c1csnn1)c1ccccc1 (stereo unspecified)	DRD3 agonist 49, TDP1 cell noCPT inconclusive (no result: ClpP mod)
C/C=C(\C)C(=O)N1CC2(CC(c3cccc(NC(=O)COc4ccc(Cl)cc4)c3)=NO2)C[C@@H]1C(N)=O (stereo partly specified)	TDP1 cell noCPT inconclusive
COc1cccc(CNC(=O)c2c[nH]n3c(=O)c(Cl)c(C)nc23)c1	ClpP mod inconclusive
CCc1nc2oc3ccccc3c(=O)c2cc1C(=O)OC	none
Cc1ccc(C(=O)Nc2nnc(SCc3cc(=O)c4c(C)ccc(C)c4[nH]3)s2)cc1	TDP1 cell noCPT 10.3µM, DT40 TDP1 CPT 18.4µM (no result: DRD3 antagonist, IL1B secr inh)
COc1cc(OC)nc(C(NC(=O)C2CCN(Cc3ccc(Oc4ccccc4)cc3)CC2)c2ccccc2C)n1 (stereo unspecified)	TDP1 cell noCPT inconclusive, IL1B secr inh -57.8, DT40 TDP1 CPT inconclusive
COc1ccc2nc(-c3ccccc3)cc(C(=O)OCC(=O)N3CC(C)OC(C)C3)c2c1 (stereo unspecified)	TDP1 cell noCPT inconclusive, IL1B secr inh inconclusive, DT40 TDP1 CPT inconclusive
CC(C)CN(C(=O)CSc1nc(N)cc(N)n1)C1CCS(=O)(=O)C1 (stereo unspecified)	none
CCCOC(=O)c1ccc(NC(=O)C(CC)CC)cc1	none
CC[C@]12c3[nH]c4ccccc4c3CCN1C(=O)C(CC(=O)NCc1cccc(C(F)(F)F)c1)C[C@@H]2C(=O)N1CCN(C(=O)c2ccco2)CC1 (stereo partly specified)	TDP1 cell noCPT inconclusive, IL1B secr inh -52, DT40 TDP1 CPT 18µM
CCOC(=O)Cc1c(C)nc2c(-c3cccc(Br)c3)c[nH]n2c1=O	ClpP mod 14.1µM, TDP1 cell noCPT 4.11µM, DT40 TDP1 CPT 9.2µM
Cc1ccc(CNC(=O)c2cn(C)c3ccc(S(=O)(=O)N(C)C4CCCCC4)cc3c2=O)cc1	TDP1 cell noCPT inconclusive, DT40 TDP1 CPT inconclusive (no result: DRD3 antagonist, IL1B secr inh)
C#CCOCCOCCOCCNc1nc(N2CCN(C(=O)Cn3cc(CC(C)O)nn3)CC2)nc(N2CCN(C(=O)[C@H](C)n3cc(CCC(=O)O)nn3)CC2)n1 (stereo partly specified)	none
Cc1ccc(CNC(=O)CCCN2C(=O)COc3ccc(C)cc32)cc1	TDP1 cell noCPT inconclusive, DT40 TDP1 CPT inconclusive (no result: DRD3 antagonist, IL1B secr inh)
COc1ccc(CCNC(=O)C2CC3Cn4c(nc5ccccc54)C3N2C)cc1 (stereo unspecified)	none
CCC(C)NCC(=O)Nc1ccc(S(N)(=O)=O)cc1 (stereo unspecified)	DT40 TDP1 CPT inconclusive (no result: ClpP mod)
COc1ccc(CN2CCCC(n3cc(C(=O)NC4CCCC4)nn3)C2)c2ccccc12 (stereo unspecified)	none (no result: DRD3 agonist, DRD3 antagonist, ClpP mod, IL1B secr inh)
O=C(N/N=C/c1ccc([N+](=O)[O-])o1)C1CCCC1	TDP1 cell noCPT inconclusive, DT40 TDP1 CPT inconclusive
O=C1c2cccc3c(Cl)ccc(c23)C(=O)N1O	TDP1 cell noCPT 5.8µM, DT40 TDP1 CPT inconclusive
Cc1ccc(N2C(=O)C3CCC(C)(C2=O)C3(C)C)cc1 (stereo unspecified)	ClpP mod inconclusive
Cc1ccc(NS(=O)(=O)c2ccc3c(c2)n(C)c(=O)n3C)cc1C	TDP1 cell noCPT 20.6µM, DT40 TDP1 CPT 16.4µM
Cc1ccc(NC(=O)CC(c2ccc(F)cc2)N2Cc3ccccc3C2=O)cc1C (stereo unspecified)	none (no result: DRD3 antagonist, IL1B secr inh)
CSCC[C@H](NC(=O)c1cc([N+](=O)[O-])ccc1Cl)c1nc2ccccc2[nH]1	none
O=c1c([N+](=O)[O-])cccn1Cc1cccc(Br)c1	none (no result: ClpP mod)
CCN(CC)c1ncnc2c1ncn2[C@H]1CN(Cc2ccc(Cl)cc2)C[C@@H](CO)O1	TDP1 cell noCPT 16µM, DT40 TDP1 CPT 29µM
Cc1cc2c(n1-c1ccc(C(=O)NCCc3ccccc3)cc1)CCC(C)C2 (stereo unspecified)	TDP1 cell noCPT 20.6µM, DT40 TDP1 CPT 18.4µM (no result: DRD3 antagonist, IL1B secr inh)
CCn1c(SCC(=O)N2CCN(c3ccccc3)CC2)nnc1-c1c[nH]c2ccccc12	TDP1 cell noCPT inconclusive, DT40 TDP1 CPT 21µM
Cc1ccc(NC(=O)C2CCCN(c3ncnc4onc(C)c34)C2)cc1Cl (stereo unspecified)	TDP1 cell noCPT 16.4µM, DT40 TDP1 CPT 10.3µM (no result: DRD3 antagonist, IL1B secr inh)
O=[N+]([O-])c1ccc(OCC(O)CN2CCN(c3ccccc3F)CC2)cc1 (stereo unspecified)	DRD3 agonist 59, TDP1 cell noCPT inconclusive, DT40 TDP1 CPT inconclusive
O=C(c1cccc2ccccc12)N1CCCCC1	none (no result: ClpP mod)
COc1cc(C2CC(=O)c3c([nH]c(C(=O)OCC4CCCCC4)c3C)C2)cc(OC)c1OC (stereo unspecified)	TDP1 cell noCPT 1.6µM, DT40 TDP1 CPT 1.3µM (no result: DRD3 antagonist, IL1B secr inh)
CC(C)C(=O)Nc1c2c(nn1-c1ccc(F)cc1)CSC2	none
Cc1cnc(C)c(-c2cccc3c2OC(CNC(=O)/C=C/c2ccncc2)C3)n1 (stereo unspecified)	TDP1 cell noCPT inconclusive (no result: DRD3 agonist, DRD3 antagonist, ClpP mod, IL1B secr inh)
O=C(CSc1nc2ccc(Nc3nc(N4CCOCC4)nc(N4CCOCC4)n3)cc2s1)Nc1ccccc1F	TDP1 cell noCPT 5.8µM, DT40 TDP1 CPT 6.5µM
O=Cc1ccc(O)cc1	none (no result: DRD3 agonist, DRD3 antagonist, IL1B secr inh)
O=C(CSc1n[nH]c(-c2ccccc2)n1)NCCCc1ccccc1	TDP1 cell noCPT 21µM, DT40 TDP1 CPT inconclusive (no result: DRD3 antagonist, IL1B secr inh)
Cc1ccc(C(=O)Nc2ccc(-c3nc4ccccc4s3)cc2C)cc1C	ClpP mod inconclusive (no result: DRD3 antagonist, TDP1 cell noCPT, IL1B secr inh, DT40 TDP1 CPT)
Cc1cccc(C2=NN(c3ccccc3)[C@H](CO)[C@H]2c2ccccc2)c1	DRD3 agonist 42, TDP1 cell noCPT inconclusive, DT40 TDP1 CPT inconclusive
Cc1nnc(SCCn2c(N(C)Cc3ccccc3)nc3c2c(=O)n(C)c(=O)n3C)s1	DRD3 antagonist inconclusive, TDP1 cell noCPT 11.2µM, DT40 TDP1 CPT inconclusive
